Records with an inconclusive call do not appear. Calls of active or inactive are those of the source. The calls were made as follows, unless noted: active = hit-call score of the fitted dose curve at least 0.9, where 1 is the maximum; inactive = score below 0.9.
test: CCTE_Harrill_HTTr_Viability_PRF_DMEM_6hr: (Pilot) CCTE's 6-hour Cell Viability Assessment for the High-Throughput Transcriptomics (HTTr) Platform, in MCF-7 cells cultured phenol red-free DMEM + 10% charcoal-stripped fetal bovine serum, Harrill Lab (AID 2283976)
Method in brief: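 MCF-7 cells in phenol red-free DMEM with 10% charcoal-stripped FBS exposed 6 hours to an eight-point dilution series. Propidium iodide exclusion imaged; curves fitted bidirectionally against DMSO.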

Row | Compound | outcome
1 | CON=C(C(=O)OC)c1ccccc1CON=C(C)c1cccc(C(F)(F)F)c1 | inactive
2 | CCNc1nc(Cl)nc(NC(C)(C)C#N)n1 | inactive
3 | C=C(C)[C@H]1Cc2c(ccc3c2O[C@@H]2COc4cc(OC)c(OC)cc4[C@@H]2C3=O)O1 | inactive
4 | CC(C1CC1)C(O)(Cn1cncn1)c1ccc(Cl)cc1 (stereo unspecified) | inactive

test: CCTE_Harrill_HTTr_Viability_PRF_DMEM_12hr: (Pilot) CCTE's 12-hour Cell Viability Assessment for the High-Throughput Transcriptomics (HTTr) Platform, in MCF-7 cells cultured in phenol red-free DMEM + 10% charcoal-stripped fetal bovine serum, Harrill Lab (AID 2283977)
Method in brief: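 MCF-7 cells in phenol red-free DMEM with 10% charcoal-stripped FBS exposed 12 hours to an eight-point dilution series. Viability assessed by high-content imaging of propidium iodide exclusion; bidirectional fit versus DMSO.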

Row | Compound | outcome
5 | CON=C(C(=O)OC)c1ccccc1CON=C(C)c1cccc(C(F)(F)F)c1 | inactive
6 | CCNc1nc(Cl)nc(NC(C)(C)C#N)n1 | inactive
7 | C=C(C)[C@H]1Cc2c(ccc3c2O[C@@H]2COc4cc(OC)c(OC)cc4[C@@H]2C3=O)O1 | inactive
8 | CC(C1CC1)C(O)(Cn1cncn1)c1ccc(Cl)cc1 (stereo unspecified) | inactive

test: TOX21_TR_RXR_BLA_Antagonist_Followup_viability: Viability Assessment in the Tox21 Thyroid Hormone Receptor beta Retinoid X Receptor alpha (RXRa) Antagonism Beta-lactamase (BLA) Follow-Up Assay (AID 2283979; active = hit-call score of the fitted dose curve at least 0.9, where 1 is the maximum)
Method in brief: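 RXRa-UAS-bla HEK293T cells seeded 2,500/well in phenol red-free DMEM with 2% charcoal-stripped FBS, attached 5 h, then exposed to compounds at 11 concentrations in triplicate for 16 h at 37C/5% CO2. Viability read by CellTiter-Glo ATP luminescence; bidirectional fit versus DMSO.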

Row | Compound | outcome
9 | CSC1=N[C@@](C)(c2ccccc2)C(=O)N1Nc1ccccc1 | inactive
10 | CON=C(C(=O)OC)c1ccccc1CON=C(C)c1cccc(C(F)(F)F)c1 | inactive
11 | C=C(C)[C@H]1Cc2c(ccc3c2O[C@@H]2COc4cc(OC)c(OC)cc4[C@@H]2C3=O)O1 | inactive

From PubChem BioAssay (EPA / NIEHS)
